# Bioassay records from PubChem.
# Sampled rows, rich in hits. Any-hit rate of the full collection: about 19%.
# TDP1 inh = inhibitors of human tyrosyl-DNA phosphodiesterase TDP1; Q9NUW8; recombinant TDP1, AlphaScreen DNA substrate cleavage; Potency, µM (highest dose often 130 µM), for inactives: at the top dose activity change, negative = inhibition, hits mostly inhibitors; 350,000 tested, 0.28% active; AID 485290; note: nearly all actives have a fitted effect of over 40% in size
#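 E. coli-derived human Tdp1, 1 nM final. Cpd preinc 15 min RT; substrate 15 nM final, 5 min RT; AS bead mix 10 ug/ml final, 10 min RT. Signal loss = tyrosine-FITC cleavage. No-enzyme wells = max signal.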
# RORg inh = inhibitors of mouse ROR gamma transcriptional activity | P51450 | Drosophila S2 Gal4-RORgamma UAS-luciferase reporter, 20 h | Potency, µM (series often up to 53.6 µM), inactives show at the top dose activity change, negative = inhibition, most hits filed as inhibitors | 310,000 tested, 5.4% active | AID 2551; note: nearly all actives have a fitted effect of over 60% in size
# Target sequence (P51450 whole entry, looked up, the tested form may be a part): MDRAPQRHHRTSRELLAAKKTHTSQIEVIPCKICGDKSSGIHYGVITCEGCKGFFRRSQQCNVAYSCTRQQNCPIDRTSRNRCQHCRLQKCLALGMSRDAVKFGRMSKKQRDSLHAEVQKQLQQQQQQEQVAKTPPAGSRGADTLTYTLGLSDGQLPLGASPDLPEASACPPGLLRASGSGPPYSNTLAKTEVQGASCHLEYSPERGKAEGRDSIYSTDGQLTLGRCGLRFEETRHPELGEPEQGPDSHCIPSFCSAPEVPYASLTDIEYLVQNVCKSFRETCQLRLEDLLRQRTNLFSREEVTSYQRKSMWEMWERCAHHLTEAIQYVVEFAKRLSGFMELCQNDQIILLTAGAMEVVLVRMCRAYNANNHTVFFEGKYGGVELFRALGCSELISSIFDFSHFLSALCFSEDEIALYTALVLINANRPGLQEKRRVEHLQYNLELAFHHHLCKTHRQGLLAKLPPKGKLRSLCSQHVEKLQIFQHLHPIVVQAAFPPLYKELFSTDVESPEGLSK
#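 ROR gamma transcriptional activity was tracked as Gal4-UAS luciferase output in stably transfected Drosophila Schneider cells, with compound added 1 hr before 700 uM copper sulfate induction and a 20 hr ambient-temperature incubation.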
# VP16 counter = inhibits Gal4-VP16 luciferase reporter, ROR gamma counter-screen; Potency, µM (highest dose often 53.6 µM), inactives show at the highest dose activity, negative = inhibition, usual class: inhibitors; 310,000 tested, 3.5% active; Drosophila S2 Gal4-VP16 UAS-luciferase, luminescence, 20 h;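 note: Gal4-VP16 expression switched on by copper sulfate through the metallothionein promoter; nearly all actives have a fitted effect of over 50% in size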
# DT40 TDP1 no CPT = qHTS for Inhibitors of human tyrosyl-DNA phosphodiesterase 1 (TDP1): qHTS in cells in absence of CPT. DT40 Tdp1-/- hTDP1 cells, no CPT, ATP luminescence, 48 h. Potency, µM (series often up to 46.2 µM), without a hit: at the highest dose activity change, negative = growth inhibition, most hits filed as inhibitors. 420,000 tested, 15% active; note: nearly all actives have a fitted effect of over 55% in size
#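 Chicken DT40 Tdp1-/- cells stably complemented with human TDP1 were seeded at 400 cells/well with DMSO in place of 20 nM camptothecin. After compound pinning, cells grew at least 48 hr at 37 °C; viability read by CellTiter-Glo luminescence.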
# DT40 TDP1 CPT = growth inhibition of DT40 Tdp1-/-;hTDP1 cells with camptothecin (screen for TDP1 inhibitors); chicken DT40 Tdp1-/-;hTDP1 cells + 20 nM CPT, ATP luminescence, 48 h; Potency, µM (titrated, usually from 46.2 µM), without a hit: at the top dose activity change, negative = growth inhibition, most hits filed as inhibitors; 420,000 tested, 12% active; AID 686979; note: nearly all actives have a fitted effect of over 55% in size
#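 Chicken DT40 Tdp1-/- cells complemented with human TDP1, 400 cells/well, exposed to compounds plus 20 nM camptothecin for at least 48 h at 37 C; viability read as ATP content by CellTiter-Glo luminescence.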
# * hit, by the source's call; ? = inconclusive; / = not tested or not shown; [ ] = dose if it differs, or a comment. Calls come from the whole dose curve; as a rule, active = well fitted curve in the direction sought with a large enough effect; inconclusive = small, poorly fitted or top-dose-only effect, or another doubt; inactive = no such curve, though single readings can be large; an effect the other way counts as inactive or inconclusive. % is set by controls: 0 for no effect and ±100 for the full control effect; potency is the fitted concentration of half-maximal effect.
SMILES,TDP1 inh,RORg inh,VP16 counter,DT40 TDP1 no CPT,DT40 TDP1 CPT
Cc1cc(C)n(-c2nnc(C)n2/N=C/c2ccc(O)cc2)n1,1%,-1%,-17%,-19%,3%
O=C(NCc1ccccc1)C1=C[C@H](c2csc3ccccc23)C[C@H](OCCCCO)O1,1%,?,20%,18µM*,16µM*
Cc1ccc(NC(=S)NNC(=S)Nc2ccc(C)cc2C)cc1,-6%,-42%,-12%,5.2µM*,3.7µM*
C/C(=N\NC(=S)NCc1ccccc1)c1ccc(C(C)(C)C)cc1,10%,1µM*,1.4µM*,23µM*,18µM*
Cc1cc(=O)n(Cc2ccc(OC(C)C)cc2)c(=S)[nH]1,2%,7.9µM*,?,-21%,-23%
Cc1ccc(S(=O)(=O)NC2=NCN(C3CCCCC3)CN2)cc1,0%,5%,-6%,-4%,-8%
O=C(COC(=O)Cc1ccc(Br)cc1)NCc1cccs1,-1%,/,/,-6%,-5%
O=c1[nH]c(N2CCCCCC2)nc2ncn(Cc3ccccc3)c12,2%,18%,-1%,14%,-5%
Cc1ccc(C)c(CN2CCC(CNC(=O)CCc3nnc4ccc(N5CCC(C)CC5)nn34)CC2)c1,2%,-8%,-5%,?,?
Cc1cc(/C=N\NC(=O)COc2cccc3cccnc23)c(C)n1-c1ccccc1,0%,22%,3%,-20%,?
Cc1cc(=O)n2[nH]c(Nc3cccc(Cl)c3)nc2n1,/,/,/,-21%,3%
Brc1ccc(CSc2nccn2-c2ccccc2)cc1,6%,14µM*,-1%,?,-9%
CSc1ccc(CN2CCC(n3nccc3NC(=O)CCCc3ccccc3)CC2)cc1,6%,37%,?,?,23µM*
CN1CCN(c2ccc(Cl)cc2NC(=O)/C=C/c2ccc(F)cc2)CC1,8%,-26%,1%,16µM*,?
Clc1cccc(-c2cc3nc4c(c(N5CCN(c6cnccn6)CC5)n3n2)CCCC4)c1,2%,-25%,-7%,?,23µM*
COc1cc(SC)ccc1C(=O)Nc1ccncc1,0%,22%,-5%[10 µM],13µM*,16µM*
Oc1cccc(NC(=S)Nc2ccc(SC(F)F)cc2)c1,6%,-10%,4%,?,4%
c1ccc2c(c1)ncn2Cc1nnc2sc(-c3ccc4c(c3)OCO4)nn12,2%,-15%,-3%,15µM*,?
COc1cccc(NC(=O)CSc2ccc(-c3ccco3)nn2)c1,3%,2%,-8%,?,-13%
Cc1ccc(NC(=O)COc2ccccc2)cc1Cl,/,-41%,4%,-29%,30%
c1ccc(-c2sc3ccccc3c2-c2ccc(OCCN3CCCCC3)cc2)cc1,7%,/,/,?,?
Cn1c(=O)c2c(-c3ccccc3)n(C3CCCCC3)cc2n(C)c1=O,3%,-3%,0%,9.2µM*,18µM*
Cc1ccc(Cn2ncc3c(N4CCN(C)CC4)ncnc32)cc1,4%,-13%,-9%,10µM*,?
Cc1cc(S(=O)(=O)NCc2nc(N3CCCC3)c3cc(Cl)ccc3n2)c(C)s1,/,/,/,-7%,-4%[9.04 µM]
CCCOc1ncnc2c1[nH]c1ccc(C)cc12,0%,-41%,?,9.2µM*,?
SMILES,TDP1 inh,RORg inh,VP16 counter,DT40 TDP1 no CPT,DT40 TDP1 CPT
COc1ccc(CNC(=O)COc2ccc(S(=O)(=O)N3CCCCC3)cc2)cc1,4%,?,1%,?,-20%
CCOc1ccc(CNC(=O)CSc2cc(=O)n(CC)c3ccccc23)cc1,6%,/,/,?,-3%
O=C(NC(=S)Nc1ccc(Cc2ccncc2)cc1)c1ccc(F)cc1,8%,4.5µM*,?,16µM*,?
COc1ccc(Cl)cc1NC(=O)Cn1cc(C(=O)c2ccc(C)cc2)c(=O)c2ccc(C)nc21,-4%,/,/,23µM*,?
CCCCOc1ccc(C(=O)Nc2ccc3oc(-c4cccnc4)nc3c2)cc1,6%[2.28 µM],/,/,?,?
Cc1ccc(S(=O)(=O)CCC(=O)NC2CCCC2)cc1,3%,10%,15%,13%,-16%
O=C(CSc1nc(-c2ccco2)nc2cc(=O)[nH]n12)Nc1ccccc1Cl,/,/,/,3%,-15%
COC(=O)c1ccccc1NC(=O)CSc1nc2sc3c(c2c(=O)[nH]1)CCCC3,-8%,/,/,9.2µM*,12µM*
O=C(OCC(=O)N1CCOCC1)c1ccccc1OCc1ccccc1Cl,2%,/,/,?,?
C=CCOc1ccc(/C=C2\SC(N3CCCCC3)=NC2=O)cc1,/,?,12%,?,?
CCCn1c2ccccc2c2nnc(SCC(=O)Nc3cc(C)on3)nc21,9%,-18%,2%,?,-19%
Cc1ccc(N(CN2CCCC2=O)C(=O)c2ccccc2)cc1,5%,11%,4%,13µM*,13µM*
CC(C)(C)n1nnnc1C(c1ccc(C(F)(F)F)cc1)N(Cc1ccc(F)cc1)Cc1ccco1 (stereo not given),0%,?,?,21µM*,?
CCC1(O)CC2CN(CCc3c([nH]c4ccccc34)[C@@](C(=O)OC)(c3cc4c(cc3OC)N(C)C3[C@]45CCN4CC=C[C@@](CC)([C@@H](OC(C)=O)[C@]3(O)C(=O)OC)[C@H]45)C2)C1 (stereo not given in full),15%[56.1 µM],/,/,/,/
Cc1c(C(=O)Oc2cccc3cccnc23)cccc1[N+](=O)[O-],3%,2.8µM*,3.2µM*,?,?
C=C(C)C1CC=C(C)/C(=N/NC(=S)Nc2ccccc2)C1 (stereo not given),0%,1.1µM*,1.1µM*,6.5µM*,12µM*
C[C@H]1CN([C@@H](C)CO)S(=O)(=O)c2ccc(Br)cc2O[C@H]1CN(C)C(=O)c1cccnc1,/,/,/,-18%,-18%
S=C(Nc1ccccc1)Nc1ccc(Br)cc1,-8%,?,?,21µM*,16µM*
Cc1ccc(NC(=O)CSc2ccccc2NC(=O)c2ccccc2Cl)cc1Cl,?,?,-27%,18µM*,?
CS(=O)(=O)CCC(C(=O)OCC(=O)c1ccc(Cl)cc1)N1C(=O)c2ccccc2C1=O (stereo not given),5%,9%,-3%,-14%,-9%
CC(C)CC(=O)Nc1ccc(S(=O)(=O)NCc2ccco2)cc1,-14%,19%,?,?,-15%
CC(=O)Nc1ccc([N+](=O)[O-])cn1,-1%,-7%,1%,1%,-11%
COc1ccc(CNC(=O)c2cc(-c3ccc(OC)c(OC)c3)nc3n[nH]c(-c4ccc(C)cc4)c23)cc1,4%,/,/,5.2µM*,5.8µM*
O=C(O)Cn1cc(C(=O)c2cccs2)c2ccccc21,3%,-31%,-4%,-2%,?
CCc1nonc1NC(=O)c1oc2cc(C)c(C)cc2c1C,1%,-29%,8%,?,-26%
CCOC(=O)c1cnn(-c2ccc(OC)cc2)c1C1CCN(C(=O)OC(C)(C)C)CC1,-2%,/,/,26µM*,?
COc1ccc(N2C(=O)CS(=O)(=O)C23C(=O)N(Cc2ccccc2)c2ccccc23)cc1 (stereo not given),-2%,/,/,?,-29%
O=C(CSc1nnc(-c2cccs2)n1-c1ccccc1)c1ccc2c(c1)OCCO2,2%,5%,-2%,-22%,-19%
